Experimental findings from PubChem BioAssay (Tox21) are described below.

Molecules are shown by their SMILES. Results filed as inconclusive are left out. Values without a mark were called inactive. Calls follow the shape of the dose curve; as a rule, active = well fitted inhibition curve with a large enough effect in the signal ratio in the repeat runs (not every such curve was filed as active); inconclusive = weak or mixed curves, or effect the other way; inactive = no such curve, though single readings can be large or run the other way; the % refers to the signal ratio.
% is scaled to controls: 0 for no effect and ±100 for the full control effect.

Chain of Bile acid receptor (Homo sapiens) (Q96RI1 whole entry, looked up): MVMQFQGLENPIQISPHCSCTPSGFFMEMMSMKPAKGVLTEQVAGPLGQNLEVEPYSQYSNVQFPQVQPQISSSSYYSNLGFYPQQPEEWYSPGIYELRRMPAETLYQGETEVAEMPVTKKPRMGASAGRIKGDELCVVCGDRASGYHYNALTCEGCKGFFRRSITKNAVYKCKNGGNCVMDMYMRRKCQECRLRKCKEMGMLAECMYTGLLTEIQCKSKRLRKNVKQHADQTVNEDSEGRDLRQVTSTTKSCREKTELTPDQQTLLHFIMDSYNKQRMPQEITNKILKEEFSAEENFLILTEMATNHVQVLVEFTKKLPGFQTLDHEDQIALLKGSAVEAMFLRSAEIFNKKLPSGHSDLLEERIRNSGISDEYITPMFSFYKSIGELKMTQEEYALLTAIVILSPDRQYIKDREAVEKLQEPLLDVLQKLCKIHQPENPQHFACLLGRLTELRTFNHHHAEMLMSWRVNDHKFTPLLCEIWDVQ

The target in this assay is Bile acid receptor (Homo sapiens) (UniProt Q96RI1). Description: qHTS assay to identify small molecule antagonists of the farnesoid-X-receptor (FXR) signaling pathway (AID 743217). The settings on record: HEK293T FXR-UAS-bla, beta-lactamase ratio, CDCA-stimulated, 16 h; series mostly up to 62.6 µM; activity change, negative = inhibition: at the top concentration. The source says:
U.S. Tox21 Program National Center for Advancing Translational Sciences [NCATS] NIH Chemical Genomics Center [NCGC] U.S. Environmental Protection Agency [EPA] National Institutes of Environmental Health Sciences [NIEHS] National Toxicology Program [NTP] U.S. Food and Drug Administration [FDA] Tox21 Assay Overview: The farnesoid-X-receptor (FXR), a nuclear hormone receptor, is highly expressed in liver, intestine, kidney and adrenal cortex. Natural ligands of FXR are the bile acids (Cholic acid, Chenodeoxy cholic acid etc). FXR is an important regulator of diverse metabolic pathways, including the bile acid homeostasis, lipid and glucose metabolisms. FXR regulates the expression of target genes by binding either as a monomer or as a heterodimer with the retinoid X receptor (RXR). Numerous studies have reported that FXR exerts protective function during cholestasis, diabetes, liver regeneration, and cancer. To identify compounds that inhibit FXR signaling, GeneBLAzer FXR-UAS-bla HEK 293T cell line (Invitrogen, Carlsbad, CA) containing a beta-lactamase reporter gene under the control of a UAS response element was used to screen the Tox21 10K compound library.
Tox21 Assay Protocol Summary: FXR-bla cells were dispensed at 5000 cells/5uL/well in 1536-well black wall/clear bottom plates using a Multidrop Combi (Thermo Fisher Scientific, Waltham, MA) dispenser. After the assay plates were incubated at 37C and 5% CO2 for 5 h, 23 nL of compounds dissolved in DMSO, positive controls or DMSO only was transferred to the assay plate by a Pintool station (Kalypsys, San Diego, CA), followed by addition of 1 uL Chenodeoxycholic acid (50 uM, final concentration in the wells). The assay plates were incubated at 37C for 16 h. After 1 uL of LiveBLAzerTM B/G FRET substrate was added using a Bioraptr Flying Reagent Dispenser (FRD) workstation (Beckman Coulter, Indianapolis, IN), the plates were incubated at room temperature for 2 h, and fluorescence intensity was measured by an Envision plate reader (PerkinElmer, Shelton, CT).
(Quantitative high-throughput screening tests each substance at several concentrations.)
Regarding `OCCN(CCO)c1ccccc1`, the “activity change, negative = inhibition” value was 10.9%.
On to `O=C1CCN(c2ccccc2)N1`, for which the “activity change, negative = inhibition” value is 2.46% [at 81.1 µM].
Turning to `N#Cc1ccc(C(c2ccc(C#N)cc2)n2cncn2)cc1`, the “activity change, negative = inhibition” value was 0.944%.
As for `CC(C)NC[C@@H](O)COc1cccc2ccccc12`, the “activity change, negative = inhibition” value was -12.3%.
As for `CC(C)=CCCC(C)CCOC=O` (stereo not given), the “activity change, negative = inhibition” value was 0.889%.
For `COc1nc(C)nc(NC(=O)NS(=O)(=O)c2ccccc2OCCCl)n1`, the “activity change, negative = inhibition” value was 6.46%.
Consider `CCN1CC(CCN2CCOCC2)C(c2ccccc2)(c2ccccc2)C1=O` (stereo not given), for which the “activity change, negative = inhibition” value was 3.29%.
With `CC(=O)OC(C)OC(C)=O`, the “activity change, negative = inhibition” value is -1.56% [at 81.1 µM].
For `CCOc1ccc(NC(N)=O)cc1`, the “activity change, negative = inhibition” value is 9.21%.
`Cc1cc2nc(N)sc2cc1C`: the “activity change, negative = inhibition” value was 0.935% [at 81.1 µM].
To `CN1C(=O)CC(c2ccccc2)C1=O` (stereo not given) belongs 11.2%; to `COc1cc(N)c(Cl)cc1C(=O)NC1CCN(Cc2ccccc2)CC1`, -14.5%; to `CCc1nnc(NS(=O)(=O)c2ccc(N)cc2)s1`, 0.352%.
As to `CCN(CCCc1ccccc1)CCCc1ccccc1`, the “activity change, negative = inhibition” value was 4%.
For `COC(=O)C(C)O` (stereo not given), the “activity change, negative = inhibition” value is 5.72% [at 81.1 µM].
In the case of `CCCCCCCCc1ccc(S(=O)(=O)O)cc1` it was 13.3%.
`Cn1cnc2c(F)c(Nc3ccc(Br)cc3Cl)c(C(=O)NOCCO)cc21`: the “activity change, negative = inhibition” value is 9.47%.
In the case of `CC1(C)S[C@@H]2[C@H](NC(=O)C(C(=O)O)c3ccccc3)C(=O)N2[C@H]1C(=O)O` (stereo not given in full) it was 0.366%; in that of `CNCCC(Oc1ccccc1OC)c1ccccc1` (stereo not given), 0.691%.
In the case of `CC1(C)O[C@@H]2C[C@H]3[C@@H]4CCC5=CC(=O)CC[C@]5(C)[C@@]4(F)[C@@H](O)C[C@]3(C)[C@]2(C(=O)CCl)O1`, the “activity change, negative = inhibition” value is 1.27%.
Consider `CC(=O)Nc1ccc(C)c(Cl)c1`, for which the “activity change, negative = inhibition” value was 0.895%.
With `CCCc1c2oc(C(=O)O)cc(=O)c2cc2c(=O)cc(C(=O)O)n(CC)c12`, the “activity change, negative = inhibition” value was 0.471%.
As for `Oc1ccccc1F`, the “activity change, negative = inhibition” value is -2.96%.
In the case of `CCC(=O)Nc1ccc(O)cc1`, the “activity change, negative = inhibition” value is -3.93%.
With `CCCCC(CC)COC(=O)COc1cc(Cl)c(Cl)cc1Cl` (stereo not given), the “activity change, negative = inhibition” value is 4.56%.
Turning to `OC[C@H]1O[C@@H](O[C@H]2[C@H](O)[C@@H](O)[C@H](O)O[C@@H]2CO)[C@H](O)[C@@H](O)[C@H]1O`, the “activity change, negative = inhibition” value was -4.21%.
As to `NC(=O)NS(=O)(=O)c1ccc(Cl)cc1`, the “activity change, negative = inhibition” value was 11%.
Consider `CCCCCCCCOC(=O)CCCCCCCCC(=O)OCCCCCCCC`, for which the “activity change, negative = inhibition” value is -19.9%.
With `CN(CC1(C)CCCO1)S(=O)(=O)c1ccc(Cl)c(S(N)(=O)=O)c1` (stereo not given), the “activity change, negative = inhibition” value was 3.58%.
On to `N#CSCC(=O)O`, for which the “activity change, negative = inhibition” value is 5.61%.
For `Oc1ccccc1C=NCc1ccccc1`, the “activity change, negative = inhibition” value is 4.16%.
In the case of `COC(=O)c1ccc(OC)cc1` it was 1.29%; in that of `CC(=O)N[C@@H](CC(C)C)C(=O)O`, 2.78%; in that of `CC(C)c1ccccc1`, 0.0454% [at 81.1 µM].
To `Cc1ccc(C)c(N)c1` belongs 2.82%; to `CCOC(=O)C1CC(=O)C(=C(O)C2CC2)C(=O)C1` (stereo not given), 1.39%; to `CC(C)(C)c1ccc(OC(=O)c2ccccc2O)cc1`, -10.9%.
As to `CC1(C)C(=O)N(Cl)C(=O)N1Br`, the “activity change, negative = inhibition” value is 4.63%.
On to `COc1cc2c(cc1N)oc1ccccc12`, for which the “activity change, negative = inhibition” value was -2.27% [at 81.1 µM].
Consider `O=[N+]([O-])c1nccn1CO[C@@H](CO)[C@H](O)CO`, for which the “activity change, negative = inhibition” value is 3.28%.
